Experimental data from PubChem BioAssay AID779 (Sanford-Burnham Center for Chemical Genomics, 2007).
The source made the active and inactive calls. No rule for the calls is given here.

Assay: PLAP enzyme activity inhibition – biochemical, colorimetric, counter-screen, dose response (AID 779)
Details: colorimetric OD read-out

Structure (SMILES) | IC50
Cc1c(NC(=S)N/N=C/c2cccc(O)c2)c(=O)n(-c2ccccc2)n1C | > 50 µM (inactive)
Cc1c(NC(=O)CCN2C(=O)c3ccccc3C2=O)c(=O)n(-c2ccccc2)n1C | > 50 µM (inactive)
CC(=O)N(c1ccc2oc(=O)sc2c1)S(=O)(=O)c1ccccc1 | > 50 µM (inactive)
CSc1nc(SCCO)c2sc3nc(-c4ccco4)c4c(c3c2n1)CC(C)(C)OC4 | > 50 µM (inactive)
O=C(c1ccc2c(=O)n(Cc3ccc4c(c3)OCO4)c(=S)[nH]c2c1)N1CCCCC1 | > 50 µM (inactive)
O=C(O)c1ccccc1C(=O)NNc1ccc(F)cc1 | > 50 µM (inactive)
COc1ccc2oc(/C=C/N(C)C)c(C(=O)c3ccc(Cl)cc3)c2c1 | > 50 µM (inactive)
CCc1cccc2c(C(=O)CSc3nnc(-c4ccoc4C)n3C)c[nH]c12 | > 50 µM (inactive)
FC(F)(F)c1nnc2c(Sc3ccccn3)nc3ccccc3n12 | > 50 µM (inactive)
CCOC(=O)C(C(=O)OCC)c1cc(Br)c2noc3c2c1C(=O)c1ccccc1-3 | > 50 µM (inactive)
COc1ccc(S(=O)(=O)Nc2cc(Sc3ncn[nH]3)c(O)c3ccccc23)cc1 | > 50 µM (inactive)
CCCCCn1nc(-c2ccccc2)c2nc3ccccc3nc21 | > 50 µM (inactive)
C=CCn1c(=O)/c(=C/c2cc(OC)c(OC)c(OC)c2)s/c1=C(/C#N)c1nc2ccccc2n1C | > 50 µM (inactive)
COc1ccc(N2Cc3cccc(C(=O)O)c3C2=O)cc1 | > 50 µM (inactive)
